Assay results: paper PMC11006913

Columns and labels:
Test in all cases: PBM; 200 nM protein, PBS
Details in all cases: dsDNA, one strand shown
HOXB9 [1] = molecular target: HOXB9 (Homo sapiens, UniProt P17482 171-250, T197M)
HOXC9 [2] = molecular target: HOXC9 (Homo sapiens, UniProt P31274 178-260, K195R)
HOXC10 [3] = molecular target: HOXC10 (Homo sapiens, UniProt Q9NYD6 254-340)
HOXB9 [4] = molecular target: HOXB9 (Homo sapiens, UniProt P17482 171-250)
HOXC9 [5] = molecular target: HOXC9 (Homo sapiens, UniProt P31274 178-260)
Sequence of HOXC9 (Homo sapiens, UniProt P31274 178-260) (P31274 178-260): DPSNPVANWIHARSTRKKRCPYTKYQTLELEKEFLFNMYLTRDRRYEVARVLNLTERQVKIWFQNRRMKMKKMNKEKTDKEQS

HOXD13 [6] = molecular target: HOXD13 (Homo sapiens, UniProt P35453 263-343, T313R)
Sequence of HOXD13 (Homo sapiens, UniProt P35453 263-343, T313R) (P35453 263-343 T313R): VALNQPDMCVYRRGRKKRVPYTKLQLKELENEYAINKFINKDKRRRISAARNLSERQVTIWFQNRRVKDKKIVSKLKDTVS

HOXC9 [7] = molecular target: HOXC9 (Homo sapiens, UniProt P31274 178-260, R193K)
Sequence of HOXC9 (Homo sapiens, UniProt P31274 178-260, R193K) (P31274 178-260 R193K): as the sequence (P31274 178-260) above, with R16K counted along it

HOXD13 [8] = molecular target: HOXD13 (Homo sapiens, UniProt P35453 263-343)
Sequence of HOXD13 (Homo sapiens, UniProt P35453 263-343) (P35453 263-343): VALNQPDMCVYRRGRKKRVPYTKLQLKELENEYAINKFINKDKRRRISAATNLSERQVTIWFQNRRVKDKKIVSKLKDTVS

HOXC10 [9] = molecular target: HOXC10 (Homo sapiens, UniProt Q9NYD6 254-340, K271E)
Sequence of HOXC10 (Homo sapiens, UniProt Q9NYD6 254-340, K271E) (Q9NYD6 254-340 K271E): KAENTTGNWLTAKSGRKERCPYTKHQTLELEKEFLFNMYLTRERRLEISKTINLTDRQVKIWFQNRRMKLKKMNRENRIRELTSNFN

HOXD13 [10] = molecular target: HOXD13 (Homo sapiens, UniProt P35453 263-343, T313A)
Sequence of HOXD13 (Homo sapiens, UniProt P35453 263-343, T313A) (P35453 263-343 T313A): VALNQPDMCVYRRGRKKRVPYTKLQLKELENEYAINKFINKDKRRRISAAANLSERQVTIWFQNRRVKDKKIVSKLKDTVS

HOXB9 [11] = molecular target: HOXB9 (Homo sapiens, UniProt P17482 171-250, R186Q)
Sequence of HOXB9 (Homo sapiens, UniProt P17482 171-250, R186Q) (P17482 171-250 R186Q): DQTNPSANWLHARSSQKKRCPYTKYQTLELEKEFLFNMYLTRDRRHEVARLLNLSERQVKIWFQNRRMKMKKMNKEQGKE

HOXC9 [12] = molecular target: HOXC9 (Homo sapiens, UniProt P31274 178-260, R222W)
Sequence of HOXC9 (Homo sapiens, UniProt P31274 178-260, R222W) (P31274 178-260 R222W): as the sequence (P31274 178-260) above, with R45W counted along it

ALX4 = ALX4 (Homo sapiens, UniProt Q9H161 200-286, Q225E)
Sequence of ALX4 (Q9H161 200-286 Q225E): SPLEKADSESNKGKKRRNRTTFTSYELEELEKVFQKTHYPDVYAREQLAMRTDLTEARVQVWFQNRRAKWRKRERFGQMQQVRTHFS

MSX2 [13] = molecular target: MSX2 (Homo sapiens, UniProt P35548 130-214, R199I)
Sequence of MSX2 (Homo sapiens, UniProt P35548 130-214, R199I) (P35548 130-214 R199I): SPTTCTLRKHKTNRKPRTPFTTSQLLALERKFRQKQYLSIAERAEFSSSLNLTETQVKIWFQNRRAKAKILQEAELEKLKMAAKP

MSX2 [14] = molecular target: MSX2 (Homo sapiens, UniProt P35548 130-214)
Sequence of MSX2 (Homo sapiens, UniProt P35548 130-214) (P35548 130-214): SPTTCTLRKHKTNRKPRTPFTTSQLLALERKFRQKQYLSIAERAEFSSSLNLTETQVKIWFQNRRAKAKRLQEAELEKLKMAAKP

PROP1 [15] = molecular target: PROP1 (Homo sapiens, UniProt O75360 56-141)
Sequence of PROP1 (Homo sapiens, UniProt O75360 56-141) (O75360 56-141): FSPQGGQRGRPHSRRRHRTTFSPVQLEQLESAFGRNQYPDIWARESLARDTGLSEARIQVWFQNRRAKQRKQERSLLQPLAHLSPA

PROP1 [16] = molecular target: PROP1 (Homo sapiens, UniProt O75360 56-141, R99H)
Sequence of PROP1 (Homo sapiens, UniProt O75360 56-141, R99H) (O75360 56-141 R99H): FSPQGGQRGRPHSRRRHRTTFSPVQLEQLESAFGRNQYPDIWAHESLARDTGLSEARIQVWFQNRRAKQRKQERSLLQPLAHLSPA

PROP1 [17] = molecular target: PROP1 (Homo sapiens, UniProt O75360 56-141, F88S)
Sequence of PROP1 (Homo sapiens, UniProt O75360 56-141, F88S) (O75360 56-141 F88S): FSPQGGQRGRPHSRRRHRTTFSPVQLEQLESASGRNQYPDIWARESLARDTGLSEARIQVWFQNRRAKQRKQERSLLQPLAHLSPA

MSX2 [18] = molecular target: MSX2 (Homo sapiens, UniProt P35548 130-214, F161Y)
Sequence of MSX2 (Homo sapiens, UniProt P35548 130-214, F161Y) (P35548 130-214 F161Y): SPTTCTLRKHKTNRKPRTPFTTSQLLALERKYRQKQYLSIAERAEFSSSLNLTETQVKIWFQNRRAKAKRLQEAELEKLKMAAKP

Sequence of HOXB9 (Homo sapiens, UniProt P17482 171-250, T197M) (P17482 171-250 T197M): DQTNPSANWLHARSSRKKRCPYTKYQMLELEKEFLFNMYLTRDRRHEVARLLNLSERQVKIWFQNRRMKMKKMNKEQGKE
Sequence of HOXB9 (Homo sapiens, UniProt P17482 171-250) (P17482 171-250): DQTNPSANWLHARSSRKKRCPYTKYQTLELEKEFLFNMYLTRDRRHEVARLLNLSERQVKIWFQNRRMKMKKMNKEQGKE
Sequence of HOXC10 (Homo sapiens, UniProt Q9NYD6 254-340) (Q9NYD6 254-340): as the sequence (Q9NYD6 254-340 K271E) above, with E18K counted along it
Sequence of HOXC9 (Homo sapiens, UniProt P31274 178-260, K195R) (P31274 178-260 K195R): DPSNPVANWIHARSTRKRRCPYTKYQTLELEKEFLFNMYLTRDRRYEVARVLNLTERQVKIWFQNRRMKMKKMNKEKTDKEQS

Sequence | binding signal (HOXB9 [1]) | binding signal (HOXC9 [2]) | binding signal (HOXC10 [3]) | binding signal (HOXB9 [4]) | binding signal (HOXC9 [5]) | binding signal (HOXD13 [6]) | binding signal (HOXC9 [7]) | binding signal (HOXD13 [8]) | binding signal (HOXC10 [9]) | binding signal (HOXD13 [10]) | binding signal (HOXB9 [11]) | binding signal (HOXC9 [12]) | binding signal (ALX4) | binding signal (MSX2 [13]) | binding signal (MSX2 [14]) | binding signal (PROP1 [15]) | binding signal (PROP1 [16]) | binding signal (PROP1 [17]) | binding signal (MSX2 [18])
CATAAAAC | 9.89 upbm affinity estimate (log intensity, higher = more binding, comparable within an allelic series) | 12.9 upbm affinity estimate (log intensity, higher = more binding, comparable within an allelic series) | 12.6 upbm affinity estimate (log intensity, higher = more binding, comparable within an allelic series) | 12.4 upbm affinity estimate (log intensity, higher = more binding, comparable within an allelic series) | 13.1 upbm affinity estimate (log intensity, higher = more binding, comparable within an allelic series) | 10.7 upbm affinity estimate (log intensity, higher = more binding, comparable within an allelic series) | 13 upbm affinity estimate (log intensity, higher = more binding, comparable within an allelic series) | 12 upbm affinity estimate (log intensity, higher = more binding, comparable within an allelic series) | 11.9 upbm affinity estimate (log intensity, higher = more binding, comparable within an allelic series) | 11.7 upbm affinity estimate (log intensity, higher = more binding, comparable within an allelic series) | 12.1 upbm affinity estimate (log intensity, higher = more binding, comparable within an allelic series) | 11.3 upbm affinity estimate (log intensity, higher = more binding, comparable within an allelic series) | – | – | – | – | – | – | –
AATTTTAT | 9.84 upbm affinity estimate (log intensity, higher = more binding, comparable within an allelic series) | 12.6 upbm affinity estimate (log intensity, higher = more binding, comparable within an allelic series) | 12.3 upbm affinity estimate (log intensity, higher = more binding, comparable within an allelic series) | 11.9 upbm affinity estimate (log intensity, higher = more binding, comparable within an allelic series) | 12.7 upbm affinity estimate (log intensity, higher = more binding, comparable within an allelic series) | 10.7 upbm affinity estimate (log intensity, higher = more binding, comparable within an allelic series) | 12.6 upbm affinity estimate (log intensity, higher = more binding, comparable within an allelic series) | – | 11.7 upbm affinity estimate (log intensity, higher = more binding, comparable within an allelic series) | – | 11.6 upbm affinity estimate (log intensity, higher = more binding, comparable within an allelic series) | 11.2 upbm affinity estimate (log intensity, higher = more binding, comparable within an allelic series) | – | – | – | – | – | – | –
GTTTATTA | 9.87 upbm affinity estimate (log intensity, higher = more binding, comparable within an allelic series) | 12.6 upbm affinity estimate (log intensity, higher = more binding, comparable within an allelic series) | 12.4 upbm affinity estimate (log intensity, higher = more binding, comparable within an allelic series) | 11.7 upbm affinity estimate (log intensity, higher = more binding, comparable within an allelic series) | 12.6 upbm affinity estimate (log intensity, higher = more binding, comparable within an allelic series) | 11 upbm affinity estimate (log intensity, higher = more binding, comparable within an allelic series) | 12.6 upbm affinity estimate (log intensity, higher = more binding, comparable within an allelic series) | 12 upbm affinity estimate (log intensity, higher = more binding, comparable within an allelic series) | 11.6 upbm affinity estimate (log intensity, higher = more binding, comparable within an allelic series) | 11.8 upbm affinity estimate (log intensity, higher = more binding, comparable within an allelic series) | 11.5 upbm affinity estimate (log intensity, higher = more binding, comparable within an allelic series) | 11.2 upbm affinity estimate (log intensity, higher = more binding, comparable within an allelic series) | – | – | – | – | – | – | –
CAATAAAA | 10.1 upbm affinity estimate (log intensity, higher = more binding, comparable within an allelic series) | 13.2 upbm affinity estimate (log intensity, higher = more binding, comparable within an allelic series) | 12.9 upbm affinity estimate (log intensity, higher = more binding, comparable within an allelic series) | 12.7 upbm affinity estimate (log intensity, higher = more binding, comparable within an allelic series) | 13.2 upbm affinity estimate (log intensity, higher = more binding, comparable within an allelic series) | 11.2 upbm affinity estimate (log intensity, higher = more binding, comparable within an allelic series) | 13.2 upbm affinity estimate (log intensity, higher = more binding, comparable within an allelic series) | 12.5 upbm affinity estimate (log intensity, higher = more binding, comparable within an allelic series) | 12.5 upbm affinity estimate (log intensity, higher = more binding, comparable within an allelic series) | 12.3 upbm affinity estimate (log intensity, higher = more binding, comparable within an allelic series) | 12.4 upbm affinity estimate (log intensity, higher = more binding, comparable within an allelic series) | 11.7 upbm affinity estimate (log intensity, higher = more binding, comparable within an allelic series) | 11.2 upbm affinity estimate (log intensity, higher = more binding, comparable within an allelic series) | – | – | – | – | – | –
CCGCCTGC | 8.29 upbm affinity estimate (log intensity, higher = more binding, comparable within an allelic series) | 9.62 upbm affinity estimate (log intensity, higher = more binding, comparable within an allelic series) | – | 8.24 upbm affinity estimate (log intensity, higher = more binding, comparable within an allelic series) | 9.64 upbm affinity estimate (log intensity, higher = more binding, comparable within an allelic series) | – | 9.49 upbm affinity estimate (log intensity, higher = more binding, comparable within an allelic series) | – | – | – | 8.24 upbm affinity estimate (log intensity, higher = more binding, comparable within an allelic series) | 9.72 upbm affinity estimate (log intensity, higher = more binding, comparable within an allelic series) | – | 9.41 upbm affinity estimate (log intensity, higher = more binding, comparable within an allelic series) | 9.55 upbm affinity estimate (log intensity, higher = more binding, comparable within an allelic series) | 6.72 upbm affinity estimate (log intensity, higher = more binding, comparable within an allelic series) | 6.65 upbm affinity estimate (log intensity, higher = more binding, comparable within an allelic series) | 6.62 upbm affinity estimate (log intensity, higher = more binding, comparable within an allelic series) | 9.55 upbm affinity estimate (log intensity, higher = more binding, comparable within an allelic series)
ACAATAAA | 9.83 upbm affinity estimate (log intensity, higher = more binding, comparable within an allelic series) | 12.6 upbm affinity estimate (log intensity, higher = more binding, comparable within an allelic series) | 12.3 upbm affinity estimate (log intensity, higher = more binding, comparable within an allelic series) | 12 upbm affinity estimate (log intensity, higher = more binding, comparable within an allelic series) | 12.9 upbm affinity estimate (log intensity, higher = more binding, comparable within an allelic series) | 10.9 upbm affinity estimate (log intensity, higher = more binding, comparable within an allelic series) | 12.7 upbm affinity estimate (log intensity, higher = more binding, comparable within an allelic series) | 12.1 upbm affinity estimate (log intensity, higher = more binding, comparable within an allelic series) | 11.7 upbm affinity estimate (log intensity, higher = more binding, comparable within an allelic series) | 11.8 upbm affinity estimate (log intensity, higher = more binding, comparable within an allelic series) | 11.7 upbm affinity estimate (log intensity, higher = more binding, comparable within an allelic series) | 11.1 upbm affinity estimate (log intensity, higher = more binding, comparable within an allelic series) | – | – | – | – | – | – | –
